# PubChem BioAssay
# Active and inactive are the calls of the source.
# Legend:
# [1] = optical density shifts of acrAB sulA E. coli – strain DRC41, OD650, 48 h, E. coli filamentation inducer project, primary screen (AID 1152); details: higher = more signal, called active from +8 up or from −8 down;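 also: E. coli MC1000 strain DRC41 lacking acrAB efflux pump and sulA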
# [2] = probe aLefty1 binding on compound microarray – biochemical, small-molecule microarray, 635/667 nm fluorescence, primary screen (AID 1153); details: higher = more signal;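 also: score merges spot fluorescence with signal-to-noise ratio from the scanned slide images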
# [3] = plasmodial surface anion channel blockers, osmotic lysis – cell-based, P. falciparum Indochina, OD700, 1 h, primary screen (AID 1154); details: P. falciparum Indochina infected RBC osmotic lysis, higher = more signal, called active from +8 up or from −8 down
# [4] = plasmodial surface anion channel blockers, osmotic lysis – cell-based, P. falciparum Indochina, OD700, 2 h, primary screen (AID 1155);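 also: lysis reports solute entry through the parasite surface anion channel PSAC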; details: P. falciparum Indochina infected erythrocytes, higher = more signal, called active from +8 up or from −8 down
# [5] = changes in parasitized red cell lysis, either direction – P. falciparum Indochina, OD700, 3 h, PSAC antagonist project, primary screen (AID 1156); details: P. falciparum-infected erythrocytes, osmotic lysis, higher = more signal, called active from +8 up or from −8 down
# [6] = plasmodial surface anion channel blockers, osmotic lysis – cell-based, P. falciparum Indochina, OD700, 18 h, primary screen (AID 1157); details: P. falciparum Indochina infected erythrocytes, osmotic lysis OD700, 18 h; higher = more signal, called active from +8 up or from −8 down
# [7] = S6 kinase pathway phospho-S6 level changes – cell-based, A549, cytoblot, luminescence, serum-stimulated, primary screen (AID 1158); details: 5 h, higher = more signal;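 also: serum-stimulated A549 lung adenocarcinoma cells; signal is phosphorylated S6 detected by cytoblot immunostaining with HRP secondary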
# [8] = target: NADPH oxidase 2 (Homo sapiens) (UniProt P04839); assay: compounds shifting NOX2 Amplex Red fluorescence – cell-based, HEK293-NOX2, PMA-stimulated, NOX inhibitor project, primary screen (AID 1159); details: 45 min, higher = more signal, called active from +8 up or from −8 down; also: test concentration not given here
# NADPH oxidase 2 (Homo sapiens), sequence (P04839 whole entry, looked up): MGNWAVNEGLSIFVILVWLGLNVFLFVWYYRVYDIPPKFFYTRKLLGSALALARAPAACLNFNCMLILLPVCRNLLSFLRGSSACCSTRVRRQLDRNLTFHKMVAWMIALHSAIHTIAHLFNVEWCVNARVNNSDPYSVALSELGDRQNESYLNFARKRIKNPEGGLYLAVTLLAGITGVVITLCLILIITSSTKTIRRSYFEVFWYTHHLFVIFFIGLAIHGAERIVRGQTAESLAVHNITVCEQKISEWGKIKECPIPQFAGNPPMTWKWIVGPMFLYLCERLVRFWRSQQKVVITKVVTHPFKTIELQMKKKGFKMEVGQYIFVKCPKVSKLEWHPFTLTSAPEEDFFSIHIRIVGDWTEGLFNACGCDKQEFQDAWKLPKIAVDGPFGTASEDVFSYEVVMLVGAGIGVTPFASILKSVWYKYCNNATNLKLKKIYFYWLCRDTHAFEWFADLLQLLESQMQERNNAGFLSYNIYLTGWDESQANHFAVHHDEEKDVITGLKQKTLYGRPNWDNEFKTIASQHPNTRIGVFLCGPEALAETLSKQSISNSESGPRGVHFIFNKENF
# [9] = target: NADPH oxidase 4 (Homo sapiens) (UniProt Q9NPH5); assay: compounds shifting NOX4 Amplex Red fluorescence – cell-based, HEK293-NOX4, tetracycline-induced, NOX inhibitor project, primary screen (AID 1160); details: HEK293-NOX4, Amplex Red H2O2 fluorescence, 45 min; higher = more signal, called active from +8 up or from −8 down
# NADPH oxidase 4 (Homo sapiens), sequence (Q9NPH5 whole entry, looked up): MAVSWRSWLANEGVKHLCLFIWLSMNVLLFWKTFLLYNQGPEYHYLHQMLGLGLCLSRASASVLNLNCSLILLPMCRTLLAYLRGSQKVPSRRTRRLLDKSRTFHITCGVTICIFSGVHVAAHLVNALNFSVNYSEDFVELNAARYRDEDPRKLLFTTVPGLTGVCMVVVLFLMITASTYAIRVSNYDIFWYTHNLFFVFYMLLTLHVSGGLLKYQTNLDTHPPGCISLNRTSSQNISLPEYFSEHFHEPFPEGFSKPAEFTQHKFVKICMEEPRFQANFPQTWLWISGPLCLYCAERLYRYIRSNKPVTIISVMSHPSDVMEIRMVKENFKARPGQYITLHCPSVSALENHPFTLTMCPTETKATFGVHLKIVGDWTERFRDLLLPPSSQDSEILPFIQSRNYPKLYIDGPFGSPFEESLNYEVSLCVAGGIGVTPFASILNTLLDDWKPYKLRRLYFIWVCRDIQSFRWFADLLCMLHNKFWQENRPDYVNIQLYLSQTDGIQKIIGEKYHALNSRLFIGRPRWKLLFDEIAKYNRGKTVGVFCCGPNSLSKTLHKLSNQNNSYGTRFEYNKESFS
# [10] = target: NADPH oxidase 5 (Homo sapiens) (UniProt Q96PH1); assay: compounds shifting NOX5 Amplex Red fluorescence – cell-based, HEK293-NOX5, NOX inhibitor project, primary screen (AID 1161); details: HEK293-NOX5, ionomycin, 45 min, higher = more signal
# NADPH oxidase 5 (Homo sapiens), sequence (Q96PH1 whole entry, looked up): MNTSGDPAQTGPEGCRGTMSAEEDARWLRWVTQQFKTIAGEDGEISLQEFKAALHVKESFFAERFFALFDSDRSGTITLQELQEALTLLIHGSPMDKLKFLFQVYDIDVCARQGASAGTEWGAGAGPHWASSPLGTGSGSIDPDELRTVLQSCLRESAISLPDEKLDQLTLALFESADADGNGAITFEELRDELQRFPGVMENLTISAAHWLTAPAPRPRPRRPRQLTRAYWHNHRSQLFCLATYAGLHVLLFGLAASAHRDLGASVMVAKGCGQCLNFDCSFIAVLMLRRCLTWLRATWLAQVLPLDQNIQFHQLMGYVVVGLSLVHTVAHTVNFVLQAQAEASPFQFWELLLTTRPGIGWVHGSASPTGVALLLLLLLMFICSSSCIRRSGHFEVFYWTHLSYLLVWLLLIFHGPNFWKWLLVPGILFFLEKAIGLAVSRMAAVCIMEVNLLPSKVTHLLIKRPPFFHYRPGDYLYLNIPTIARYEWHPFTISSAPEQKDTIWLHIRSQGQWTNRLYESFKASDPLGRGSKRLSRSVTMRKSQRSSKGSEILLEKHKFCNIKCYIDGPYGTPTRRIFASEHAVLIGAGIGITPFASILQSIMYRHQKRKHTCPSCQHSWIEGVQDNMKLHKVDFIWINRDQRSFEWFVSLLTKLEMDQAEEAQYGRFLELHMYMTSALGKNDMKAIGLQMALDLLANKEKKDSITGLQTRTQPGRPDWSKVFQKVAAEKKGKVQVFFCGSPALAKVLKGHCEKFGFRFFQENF
# [11] = compound effects on lung adenocarcinoma cell viability – A549, calcein-AM fluorescence, 48 h, basal, profiling panel (AID 1162); details: higher = more signal; also: test concentration not given here
# [12] = compound effects on differentiated 3T3-L1 adipocyte viability – cell-based, 3T3-L1 adipocytes, calcein-AM fluorescence, 48 h, basal, profiling panel (AID 1163); details: 3T3-L1 adipocytes viability, higher = more signal; also: test concentration not given here
# [13] = compound effects on hepatocellular carcinoma cell viability – HepG2, calcein-AM fluorescence, 48 h, basal, profiling panel (AID 1164); details: higher = more signal; also: test concentration not given here
# [14] = compound effects on multiple myeloma cell viability – MM1S, calcein-AM fluorescence, 48 h, basal, profiling panel (AID 1165); details: higher = more signal;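 also: viability of MM1S multiple myeloma cells under basal unstimulated conditions; test concentration not given here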
# [15] = calcein-AM signal in unstimulated myeloma cells – cell-based, calcein-AM fluorescence, 48 h, PK04 Diversity Set, profiling panel (AID 1166); details: RPMI8226 myeloma viability, higher = more signal;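 also: cells grown under basal conditions without added stimulus; test concentration not given here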
# [16] = JC-1 mitochondrial signal, unstimulated HepG2 cells – cell-based, JC-1 fluorescence, 24 h, 100 nL compound, profiling panel (AID 1167); details: HepG2 mitochondrial potential, higher = more signal; also: test concentration not given here
# [17] = JC-1 mitochondrial signal, unstimulated adipocytes – cell-based, JC-1 fluorescence, 3T3-L1 adipocytes, 24 h, 100 nL compound, profiling panel (AID 1168); details: JC-1 mitochondrial fluorescence, higher = more signal, called active from +8 up or from −8 down; also: test concentration not given here
# [18] = JC-1 mitochondrial signal, unstimulated myeloma cells – cell-based, JC-1 fluorescence, RPMI8226, 24 h, 100 nL compound, profiling panel (AID 1169); details: JC-1 mitochondrial potential fluorescence, higher = more signal; also: test concentration not given here
# [19] = JC-1 mitochondrial signal, unstimulated MM1S myeloma – cell-based, JC-1 fluorescence, 24 h, 100 nL compound, profiling panel (AID 1170); details: MM1S mitochondrial potential, higher = more signal; also: test concentration not given here
# [20] = resazurin metabolic signal in A549 cells – cell-based, resazurin fluorescence, 24 h, PK04 Diversity Set, profiling panel (AID 1171); details: A549 viability, higher = more signal, called active from +8 up or from −8 down; also: test concentration not given here
SMILES,z-score [1],composite z-score [2],z-score [3],z-score [4],z-score [5],z-score [6],z-score [7],z-score [8],z-score [9],z-score [10],z-score [11],z-score [12],z-score [13],z-score [14],z-score [15],z-score [16],z-score [17],z-score [18],z-score [19],z-score [20]
CCCCCCc1nc(-c2ccc(-c3ccc(Cl)c(Cl)c3)o2)cc2c1[Si](C(C)C)(C(C)C)O[C@H]2c1ccccc1,0.321 (inactive),-0.598,0.439 (inactive),0.0435 (inactive),1.47 (inactive),0.333 (inactive),0.205,-1.24 (inactive),-1.44 (inactive),-1.49,-0.793,-0.0866,-1.08,-0.373,0.568,0.474,-0.0412 (inactive),0.278,-0.284,1.19 (inactive)
O=C1C2C=CC(C(O)c3ccc(F)cc3)N(Nc3ccc([N+](=O)[O-])cc3)C2C(=O)N1c1ccccc1 (stereo not given),-1.01 (inactive),0.129,19.7 (active),3.8 (inactive),0.721 (inactive),1.22 (inactive),-0.454,-0.95 (inactive),-2.96 (inactive),-1.91,-0.755,-0.376,0.679,-0.06,-0.313,-0.382,-0.287 (inactive),-0.403,-0.977,0.68 (inactive)
CCCC[C@H]1C[C@@H]1[C@@H]1N(P(=O)(c2ccccc2)c2ccccc2)C[C@@](O)(c2ccccc2)CC12CC2,-1.84 (inactive),0.404,2.07 (inactive),1.07 (inactive),0.425 (inactive),1.55 (inactive),-0.443,-0.476 (inactive),-0.925 (inactive),-2.1,-3.9,-0.228,-5.35,-3.29,-4.7,-2.84,-0.556 (inactive),-0.917,-2.78,4.58 (inactive)
O=C1OCCC=C[C@H]2OC34C=CCN(CCN5CCOCC5)C(=O)[C@H]3N(CCCCCO)C(=O)[C@@H]4C12 (stereo not given in full),0.725 (inactive),-0.103,2.61 (inactive),0.535 (inactive),2.32 (inactive),0.305 (inactive),-0.0483,0.855 (inactive),0.393 (inactive),1.85,0.478,0.0858,1.02,-0.0119,0.218,0.575,0.172 (inactive),-0.152,-0.355,0.203 (inactive)
C=CC[C@]1(C(=O)N2CCOCC2)N=C(c2ccc(OCCCO)cc2)O[C@H]1c1ccccc1N=[N+]=[N-],0.65 (inactive),0.448,33.6 (active),29.5 (active),3.29 (inactive),7.61 (inactive),2.04,-1.82 (inactive),0.451 (inactive),-2.56,0.0797,0.816,-0.0586,-0.094,-1.8,1.23,1.17 (inactive),-0.733,-1.44,-0.441 (inactive)
CCCCCCc1nc(-c2ccc(-c3ccc(Cl)c(Cl)c3)o2)c(C)c2c1[Si](C(C)C)(C(C)C)OC2,-0.369 (inactive),-0.198,1.88 (inactive),-0.712 (inactive),0.627 (inactive),-1.57 (inactive),1.7,-4.51 (inactive),-2.74 (inactive),-4.66,-2.55,0.438,-1.55,-3.25,-4.25,-3.26,0.113 (inactive),-0.977,-1.68,-0.312 (inactive)
O=C1OCC=C[C@H]2OC34C=CCN(CCN5CCOCC5)C(=O)[C@H]3N(CCO)C(=O)[C@@H]4[C@@H]12 (stereo not given in full),-0.738 (inactive),-0.279,0.418 (inactive),0.009 (inactive),-0.392 (inactive),0.33 (inactive),-0.822,1.4 (inactive),0.628 (inactive),1.72,-0.157,0.196,0.804,-0.635,-0.253,-0.464,0.00617 (inactive),-0.299,0.292,-0.124 (inactive)
COC(=O)c1c(CC[C@@H](CO)NC(=O)N[C@@H](Cc2ccccc2)Cn2cc(-c3ccccn3)nn2)oc(C(=O)N2CCOCC2)c1C(=O)OC,-0.55 (inactive),0.149,0.179 (inactive),0.571 (inactive),0.521 (inactive),0.729 (inactive),0.291,-1.76 (inactive),-0.4 (inactive),-1.88,0.122,0.17,-1.31,0.527,0.642,-0.105,0.0526 (inactive),-0.652,-0.0834,0.765 (inactive)
COCCCNC(=O)[C@@]1(Sc2ccc(C)cc2)CC(=O)N(Cc2ccccc2Cl)[C@@H]1c1ccc(CO)cc1,0.864 (inactive),-0.0011,0.38 (inactive),-0.91 (inactive),0.712 (inactive),-1.83 (inactive),2.14,-2.58 (inactive),-1.22 (inactive),-2.91,0.102,0.381,-0.646,0.661,-0.218,-0.627,-0.554 (inactive),0.118,-2.29,1.76 (inactive)
CCN(CC)c1ccc(N2CC=CC34O[C@@H]5/C=C\CCC(C)OC(=O)C5[C@H]3C(=O)N(CCCCCO)[C@@H]4C2=O)cc1 (stereo not given in full),-0.0949 (inactive),-0.147,-0.062 (inactive),-0.928 (inactive),-0.356 (inactive),-0.427 (inactive),0.414,-0.0453 (inactive),-0.419 (inactive),0.779,0.192,-0.743,0.0376,1.56,-0.863,0.423,0.158 (inactive),-0.0486,1.29,0.697 (inactive)
O=C1[C@H]2C=C(Br)[C@H](C[C@@H]2OCCCCCCO)[C@@]12CO2,-1.69 (inactive),-0.101,1.53 (inactive),0.318 (inactive),1.2 (inactive),0.501 (inactive),-0.276,0.486 (inactive),0.633 (inactive),-0.292,-0.141,-0.572,-0.339,-1.04,0.206,-1.59,-0.253 (inactive),-0.601,-0.0629,-0.247 (inactive)
COCCCNC(=O)[C@@]1(CCS(=O)(=O)c2ccccc2)N=C(c2ccc(OCCCO)cc2)O[C@H]1c1ccccc1N=[N+]=[N-],1.12 (inactive),0.517,29.4 (active),21 (active),1.28 (inactive),0.425 (inactive),1.62,-5.07 (inactive),-2.78 (inactive),-2.11,-0.196,2.02,-0.43,0.0021,-2.28,0.4,-0.636 (inactive),-0.938,-1.2,1.36 (inactive)
O=C(CS)NCCCCCNC(=O)[C@@H]1C[C@@H]2C(=O)NCC(=O)N2[C@@H]1c1ccc(O)cc1,1.6 (inactive),-0.101,0.802 (inactive),0.0605 (inactive),-0.194 (inactive),0.179 (inactive),-0.259,1.18 (inactive),-0.584 (inactive),1.67,0.347,0.136,-1.19,-0.403,-0.727,1.14,-0.00814 (inactive),0.852,0.158,-1.31 (inactive)
COc1ccc(CCNC(=O)[C@@]2(C)c3ccccc3C(=O)N(c3ccc(C)cn3)[C@H]2c2ccc(CO)cc2)cc1,-0.246 (inactive),-0.0378,2.01 (inactive),-0.1 (inactive),0.825 (inactive),0.156 (inactive),-0.0316,-0.911 (inactive),-0.78 (inactive),-1.81,-0.0466,-0.2,-0.352,-0.64,-0.081,-0.429,1.22 (inactive),0.143,-0.00393,0.236 (inactive)
[N-]=[N+]=Nc1ccccc1[C@H]1OC(c2ccc(OCCCO)cc2)=N[C@@]1(Cc1ccccc1)C(=O)N1CCOCC1,-0.388 (inactive),0.342,30.8 (active),30.6 (active),2.96 (inactive),9.58 (active),-0.0055,-1.29 (inactive),1.27 (inactive),1.13,-1.59,0.539,-1.12,-2.4,-3.94,-0.273,0.598 (inactive),-1.09,-2.67,-2.74 (inactive)
C=CC1c2cc(O)c(OC)cc2CCN1Cc1cccc(OC(F)(F)F)c1 (stereo not given),0.277 (inactive),0.123,5.32 (inactive),0.544 (inactive),0.2 (inactive),0.451 (inactive),-0.318,-4.69 (inactive),-2.9 (inactive),-4.4,-1.97,0.566,-3.19,-3.18,-2.2,-2.6,-0.604 (inactive),-0.752,-1.85,-0.821 (inactive)
CC(C)C(=C=CC[C@H](O)c1ccc(CO)o1)CCO,-0.543 (inactive),0.0494,1.77 (inactive),0.408 (inactive),0.186 (inactive),-0.012 (inactive),-0.516,0.228 (inactive),-0.345 (inactive),-0.21,-0.0934,-0.33,-0.0026,-1.25,-0.2,-0.427,-0.0538 (inactive),-0.533,0.019,-0.507 (inactive)
N#Cc1ccc(C(O)C2C=CC3C(=O)N(c4ccccc4)C(=O)C3N2Nc2ccccc2F)cc1 (stereo not given),0.55 (inactive),0.149,3.98 (inactive),-0.245 (inactive),-0.246 (inactive),-0.616 (inactive),0.179,-1.82 (inactive),-3.54 (inactive),-2.02,0.545,-1.05,-0.245,0.755,-0.406,-0.776,-0.872 (inactive),0.585,-0.0841,0.0801 (inactive)
